Counter-ions that a name gives are not always drawn. ± gives the standard deviation of the averaged measurements.
Tests used:
[1] = test system: CLZ3 (HCA2 human fibroblast dual HR-NHEJ reporter); assay: NHEJ repair efficiency (GFP+ cells) relative to control (log10 fold); higher = more non-homologous end joining; details: 5 µM; doxycycline 0.5 ug/mL
[2] = test system: CLZ3 (HCA2 human fibroblast dual HR-NHEJ reporter); assay: HR repair efficiency (tdTomato+ cells) relative to control (log10 fold); higher = more homologous recombination; details: 5 µM; doxycycline 0.5 ug/mL
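Throughout, for HR repair efficiency (tdTomato+ cells) relative to control: compound given one day before doxycycline, which switches on I-SceI endonuclease expression to create double-strand breaks within the integrated reporter.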
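Throughout, for NHEJ repair efficiency (GFP+ cells) relative to control: compound given one day ahead of doxycycline, which switches on I-SceI endonuclease to cut the chromosomally integrated reporter and create DSBs.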

| Compound | NHEJ repair efficiency (log10) [1] | HR repair efficiency (log10) [2] |
| --- | --- | --- |
| C=C1CCC[C@]2(C)C=C3OC(=O)C(C)=C3C[C@@H]12 [Atractylenolide I] | 0.0524 | 0.0435 |
| OCc1ccccc1O[C@@H]1O[C@H](CO)[C@@H](O)[C@H](O)[C@H]1O [Salicoside] | -0.0463 | 0.251 |
| COc1ccc(C(C)=O)c(O)c1 [Paeonol] | 0.076 | 0.17 |
| C[C@@]12C[C@H](c3ccoc3)O[C@@]13C[C@H](OC3=O)[C@H]1[C@H]2C[C@@H]2C[C@H]1C(=O)O2 [Diosbulbin B] | -0.0688 | 0.0545 |
| C[C@@H]1O[C@@H](OC[C@H]2O[C@@H](Oc3cc(O)c4c(=O)cc(-c5ccc(O)cc5)oc4c3)[C@H](O[C@@H]3O[C@@H](C)[C@H](O)[C@@H](O)[C@H]3O)[C@@H](O)[C@@H]2O)[C@H](O)[C@H](O)[C@H]1O [Ligustroflavone] | 0.105 | 0.0603 |
| C[C@H](CC[C@@]1(O)O[C@H]2C[C@H]3[C@@H]4CC=C5C[C@@H](O[C@@H]6O[C@H](CO)[C@@H](O[C@@H]7O[C@@H](C)[C@H](O)[C@@H](O)[C@H]7O)[C@H](O)[C@H]6O[C@@H]6O[C@@H](C)[C@H](O)[C@@H](O)[C@H]6O)CC[C@]5(C)[C@H]4CC[C@]3(C)[C@H]2[C@@H]1C)CO[C@@H]1O[C@H](CO)[C@@H](O)[C@H](O)[C@H]1O [Protodioscin] | -0.00725 | -0.042 |
| Cc1cc(O)cc(O[C@@H]2O[C@H](CO)[C@@H](O)[C@H](O)[C@H]2O)c1 [Orcinol Glucoside] | 0.0229 | -0.0841 |
| OC[C@H]1O[C@H](OC[C@H]2O[C@@H](O[C@@H]3OC=C[C@H]4[C@H](O)[C@@H]5O[C@]5(CO)[C@@H]34)[C@H](O)[C@@H](O)[C@@H]2O)[C@H](O)[C@@H](O)[C@H]1O [Rehmannioside A] | 0.0412 | -0.0566 |
| COc1ccc(-c2cc(=O)c3c(O)cc(O[C@@H]4O[C@H](CO[C@@H]5O[C@@H](C)[C@H](O)[C@@H](O)[C@H]5O)[C@@H](O)[C@H](O)[C@H]4O)cc3o2)cc1O [Diosmin] | -0.157 | -0.0408 |
| Cc1ccc(C(C)C)cc1 [p-Cymene] | 0.065 | 0.196 |
| C=C(C)[C@@H]1CC[C@]2(C(=O)O)CC[C@]3(C)[C@H](CC[C@@H]4[C@@]5(C)CC[C@H](O)C(C)(C)[C@@H]5CC[C@]43C)[C@@H]12 [Betulinic acid] | 0.0052 | 0.0512 |
| NCCCC(=O)O [g-Aminobutyric acid] | 0.0698 | 0.0647 |
| OC[C@H]1O[C@@H](Oc2cc(O)cc(/C=C/c3ccc(O)cc3)c2)[C@H](O)[C@@H](O)[C@@H]1O [Polydatin] | 0.036 | 0.288 |
| N[C@@H](Cc1ccc(O)c(O)c1)C(=O)O [Levodopa] | 0.0328 | 0.0905 |
| Cn1c(=O)c2c(ncn2CC2OCCO2)n(C)c1=O [Doxofylline] | 0.101 | 0.0399 |
| OCCc1ccc(O)c(O)c1 [Hydroxytyrosol] | 0.0571 | 0.228 |
| O=C1c2c(O)cc(O)cc2OC(c2ccc(O)c(O)c2)C1O (configuration not stated) [Taxifolin] | -0.132 | -0.0702 |
| CCCCCCCCCCCCCCCCCC(=O)OC [Methyl Stearate] | -0.0143 | -0.0898 |
| CC(C)=CCC/C(C)=C/CC/C(C)=C/CC/C(C)=C/CC/C(C)=C/CC/C(C)=C/CC/C(C)=C/CC/C(C)=C/CC/C(C)=C/CO [Solanesol] | -0.0479 | -0.0545 |

| Compound | NHEJ repair efficiency (log10) [1] | HR repair efficiency (log10) [2] |
| --- | --- | --- |
| C=C1C(=O)O[C@@H]2/C=C(\C)CC/C=C(\C)CC[C@@H]12 [Costunolide] | -0.04 | 0.07 |
| COc1cccc(OC)c1C(=O)OCc1cc(O)ccc1O[C@@H]1O[C@H](CO)[C@@H](O)[C@H](O)[C@H]1O [Curculigoside] | 0.0105 | 0.0401 |
| CC1(C)CCC2(CO)C(=C3C=CC4C5(C)CCC(OC6OC(COC7OC(CO)C(O)C(O)C7O)C(OC7OC(CO)C(O)C(O)C7O)C(O)C6O)C(C)(CO)C5CCC4(C)C3(C)CC2O)C1 (configuration not stated) [Clinopodiside A] | -0.0569 | 0.0428 |
| CCCCCCCCC[C@H](O)CC(=O)CCc1ccc(O)c(OC)c1 [10-Gingerol] | 0.0104 | 0.0717 |
| O=c1c(O[C@@H]2O[C@H](CO)[C@@H](O)[C@H](O)[C@H]2O)c(-c2ccc(O)c(O)c2)oc2cc(O)cc(O)c12 [Isoquercitrin] | -0.0426 | 0.0777 |
| COc1cc2c(cc1OC)-c1cc3ccc(OC)c(OC)c3c[n+]1CC2 [Palmatine hydrochloride] | 0.0374 | 0.0612 |
| O=C1C=C2C=C[C@@H](O)[C@H](O)[C@H]2O1 [Griffonilide] | 0.0786 | 0.00766 |
| O=C(O)CCC(=O)O [Succinic acid] | 0.006 | 0.102 |
| O=c1ccc2ccc(O)cc2o1 [Umbelliferone] | 0.115 | 0.269 |
| COc1cc2c(cc1O)CC[n+]1cc3c(OC)c(OC)ccc3cc1-2 [Jatrorrhizine] | -0.00725 | 0.0284 |
| C[N+](C)(C)C[C@H](O)CC(=O)[O-] [L-Carnitine] | -0.0644 | 0.0663 |
| COC(=O)C1=CO[C@@H](O[C@@H]2O[C@H](CO)[C@@H](O)[C@H](O)[C@H]2O)[C@H]2[C@@H]1C(=O)C[C@@H]2C [Verbenalin] | 0.0793 | 0.178 |
| O=Cc1ccc(CO)o1 [5-Hydroxymethylfurfural] | -0.214 | 0.0126 |
| OC[C@H]1OC(O)[C@@H](O)[C@@H](O)[C@@H]1O (some centres not stated) [Mannose] | 0.0722 | 0.0481 |
| CC1(C)[C@@H](O[C@H]2O[C@H](C(=O)O)[C@@H](O)[C@H](O)[C@H]2O[C@@H]2O[C@H](C(=O)O)[C@@H](O)[C@H](O)[C@H]2O)CC[C@]2(C)[C@H]3C(=O)C=C4[C@@H]5C[C@@](C)(C(=O)O)CC[C@]5(C)CC[C@@]4(C)[C@]3(C)CC[C@@H]12 [Glycyrrhizic acid] | 0.142 | -0.0143 |
| O=C1/C(=C2\Nc3ccccc3C2=O)Nc2ccccc21 [Indigo] | -0.108 | -0.0903 |
| CC(C)(O)CC[C@@H](O)C(C)(O)[C@H]1CC[C@@]2(O)C3=CC(=O)[C@@H]4C[C@@H](O)[C@@H](O)C[C@]4(C)[C@H]3CC[C@]12C (stereo partly drawn) [Β-Hydroxyecdysone] | -0.034 | 0.056 |
| O=C(/C=C/c1ccc(O)cc1)C1=C(O)C(O)([C@@H]2O[C@H](CO)[C@@H](O)[C@H](O)[C@H]2O)C(O)=C([C@@H]2O[C@H](CO)[C@@H](O)[C@H](O)[C@H]2O)C1=O (some centres not stated) [Hydroxysafflor yellow A] | 0.0258 | 0.0597 |
| C[C@@H]1O[C@@H](O[C@@H]2[C@@H](O)[C@H](OCCc3ccc(O)c(O)c3)O[C@H](COC(=O)/C=C/c3ccc(O)c(O)c3)[C@H]2O)[C@H](O)[C@H](O)[C@H]1O [Isoacteoside] | -0.112 | 0.017 |

| Compound | NHEJ repair efficiency (log10) [1] | HR repair efficiency (log10) [2] |
| --- | --- | --- |
| Cn1c(=O)c2c(ncn2CC(O)CO)n(C)c1=O (configuration not stated) [Diprophylline] | 0.137 | 0.116 |
| COc1cc2oc(=O)ccc2c(OC)c1O [Fraxinol] | 0.0138 | 0.0872 |
| C[C@@H]1O[C@@H](O[C@H]2[C@H](Oc3c(-c4ccc(O)cc4)oc4cc(O)cc(O)c4c3=O)O[C@H](CO)[C@@H](O)[C@@H]2O)[C@H](O)[C@H](O)[C@H]1O [Kaempferol 3-O-Neohesperidoside] | 0.0799 | 0.307 |
| CC(C)=CCC[C@](C)(O)[C@H]1CC[C@]2(C)[C@@H]1[C@H](O)C[C@@H]1[C@@]3(C)CC[C@H](O[C@@H]4O[C@H](CO)[C@@H](O)[C@H](O)[C@H]4O[C@@H]4O[C@H](CO)[C@@H](O)[C@H](O)[C@H]4O)C(C)(C)[C@@H]3CC[C@]12C [R-Ginsenoside Rg3] | 0.0761 | -0.0174 |
| O=c1c(-c2ccc(O)c(O)c2)coc2c([C@@H]3O[C@H](CO)[C@@H](O)[C@H](O)[C@H]3O)c(O)ccc12 [3-Hydroxy Puerarin] | -0.187 | -0.112 |
| C/C=C/C#CC#C[C@@H](O)[C@@H](/C=C/CCCO)O[C@@H]1O[C@H](CO)[C@@H](O)[C@H](O)[C@H]1O [Lobetyolin] | 0.048 | 0.131 |
| O=C1c2ccccc2C(=O)c2c1cc(O)c(CO)c2O [Lucidin] | 0.134 | 0.258 |
| COc1cc([C@H]2OC[C@H]3[C@@H]2CO[C@H]3c2ccc(OC)c(OC)c2)ccc1O [Phillygenin] | 0.129 | 0.116 |
| O=c1ccc2ccccc2o1 [Coumarin] | -0.104 | 0.0819 |
| COc1cc2c(cc1OC)[C@@H]1Cc3ccc(OC)c(OC)c3CN1CC2 [Rotundine] | -0.0594 | 0.112 |
| CCC/C=C1\OC(=O)C2=C1CCC1C3C=C4C(=O)O/C(=C\CCC)C4(CC3)C21 (configuration not stated) [Levistilide A] | -0.106 | 0.0314 |
| O=c1cc(-c2ccc(O)cc2)oc2cc(O[C@@H]3O[C@H](CO)[C@@H](O)[C@H](O)[C@H]3O[C@@H]3OC[C@](O)(CO)[C@H]3O)cc(O)c12 [Apiin] | 0.142 | 0.321 |
| CN[C@@H](C)[C@H]1[C@H](O)C[C@@]2(C)[C@@H]3CC[C@H]4C(C)(C)[C@@H](NC)CC[C@@]45C[C@@]35CC[C@]12C [Cyclovirobuxine D] | -0.023 | 0.0389 |
| COc1cc(/C=C/C(=O)CC(=O)/C=C/c2ccc(O)c(OC)c2)ccc1O [Curcumin] | 0.317 | -0.113 |
| O=C(CCc1ccc(O)cc1)c1c(O)cc(O)cc1O[C@@H]1OC(CO)[C@@H](O)[C@@H](O)C1O (some centres not stated) [Phloridzin] | -0.0404 ± 0.071 | 0.0182 ± 0.039 |
| C/C=C(/C)C(=O)OC(C)(C)[C@@H]1Cc2c(ccc3ccc(=O)oc23)O1 [Columbianadin] | -0.0553 | -0.0376 |
| COc1ccc(C=O)c(O)c1 [4-Methoxysalicylaldehyde] | 0.00827 | -0.0885 |
| OC[C@H]1NC[C@H](O)[C@@H](O)[C@@H]1O [1-Deoxynojirimycin] | 0.0355 | 0.0442 |

Reference: the supplement of paper PMC7380943
